Molecules are shown by their SMILES. Inconclusive results are not listed. Entries that show only a call come without a potency. Active and inactive are the calls of the source. Calls follow the shape of the dose curve; as a rule, active = well fitted curve in the direction sought with a large enough effect; inconclusive = small, poorly fitted or top-dose-only effect, or another doubt; inactive = no such curve, though single readings can be large; an effect the other way counts as inactive or inconclusive.

One test in a line: qHTS for Inhibitors of Plasmodium falciparum (HB3) proliferation (AID 504318). Also: nearly all actives have a fitted effect of over 60% in size. Also: potency is read from the fitted curve at half-maximal effect. To be noted: P. falciparum HB3 in erythrocytes, SYBR Green DNA, 72 h; series mostly up to 7.21 µM. The method, boiled down: (§1)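 Parasite growth measured as SYBR Green DNA fluorescence (ex 485, em 535 nm) after overnight lysis following 72 h culture at 37 °C, 0.3% parasitemia, 2.5% hematocrit. Values normalized against DMSO and 0.29 uM artemisinin controls, with plate-stack correction.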
A general note: In qHTS, concentration-response curves come from the screen itself.
Take `C=CCN1c2ccccc2[C@]23CCC(=O)N(CC(=O)OC)C2=NC(C(=O)OC)=C(C(=O)OC)[C@H]13`: the Potency result is “inactive”.
Regarding `COc1ccc2c3c(c(=O)oc2c1)[C@H]1O[C@](CCCCN2C(=O)c4ccccc4C2=O)(Cc2cc(OC)c(OC)cc21)O3`, the Potency is 1510 nM (active).
`C[C@@H]1C=CCC(=O)N2[C@H](CC(=O)N[C@@H]1c1ccccc1)C[C@@H](C)[C@@H]2c1ccccc1`: the Potency result was “inactive”.
Consider `C=CC[C@@H]1C=C[C@H](ON=C(C)CCN2CCCc3nc(C)c(C)cc32)[C@H](CO)O1`, for which the Potency was 2510 nM (active).
Turning to `CC(=O)C1=C(C)N(Cc2ccccc2)C(=O)NC1CCc1ccccc1` (stereo not given), the Potency entry is “inactive”.
Consider `COC(=O)C1=C(C)N(CC2CC2)C(=O)NC1c1ccc(Br)cc1` (stereo not given), for which the Potency result is “inactive”.
On the same count and under the same terms, the same measure for `COc1ccc2c(c1)CO[C@H]([C@H](O)CO)[C@H]2C=CC#Cc1ccc(C(C)(C)C)cc1`: “inactive”; for `COc1ccc([C@]23Cc4ccccc4[C@H](O2)c2c(cc(-c4ccccc4)oc2=O)O3)cc1`: “inactive”.
The same measure, in the same setting: the same measure for `C[C@@H](ON=C1[C@H]2CCn3c(=O)n(-c4ccccc4)c(=O)n3[C@@H]2[C@H](O)[C@@H]2O[C@H]12)c1cn([C@@H]2COC[C@@H]2O)nn1`: “inactive”.
As for `CCN1C(=NCc2cccc(C(F)(F)F)c2)NC(c2cccc(F)c2)C(C(=O)OC)=C1C` (stereo not given), the Potency entry was “inactive”.
Still for that read-out and setting: the same measure for `CCN1C(=NCCCOC(C)C)N[C@@H](CCc2ccccc2)[C@H](C(=O)NCCCOC(C)C)[C@H]1C`: “inactive”; for `COC(=O)C1=C(C(=O)OC)[C@@H]2N(C)c3ccc(OC)cc3[C@@]23C[C@@H](C(=O)OC)N(C(=O)NCCBr)C3=N1`: 2130 nM (active); for `CC1(C)CC(=O)C2=C(C1)O[C@@]1(c3ccsc3)Cc3cc(C#N)ccc3[C@H]2O1`: “inactive”.
Still for that read-out and setting: the same measure for `COc1cccc([C@H]2Oc3ccc(OC)cc3C(=NO[C@H](C)CN3CCCc4nc(C)c(C)cc43)[C@H]2O)c1`: “inactive”; for `c1ccc(CCc2nc(-c3ccccc3)oc2NC2CCCCC2)cc1`: “inactive”; for `COc1cccc(-c2coc3ccc(Br)cc3c2=O)c1`: “inactive”.
For the molecule `COC(=O)C(C(=O)OC)[C@@H]1O[C@@]23COC=C[C@]2(C)[C@@H]3c2ccccc21`, the Potency result is “inactive”.
Same read-out and setting: as for `CC(C)=CCCC(C)=CCN1C(=O)[C@]2(O[C@H](COc3ccccc3)CC3=CCCC32)c2c(Br)cccc21` (stereo not given in full), the figure is 1690 nM (active); as for `O=C1C2=C(C(=O)c3ccccc31)[C@H]1O[C@](c3ccsc3)(Cc3c1ccc1ccccc31)O2`, “inactive”; as for `O=C1CCCC2=C1[C@H]1O[C@](c3ccsc3)(Cc3c1ccc1ccccc31)O2`, “inactive”.
In the case of `C[C@H]1CC[C@H]2C(=O)N[C@H](Cc3ccccc3)C(=O)N2[C@H]1c1ccccc1`, the Potency entry was “inactive”.
Same read-out and setting: as for `N#Cc1ccc2c(c1)C[C@]1(CCCCN3C(=O)c4ccccc4C3=O)Oc3cc(-c4ccccc4)oc(=O)c3[C@H]2O1`, the entry is “inactive”.
In the case of `COC(=O)N1C(c2ccccc2)=Cc2ccccc2C1C1(C(=O)OC)CCCC1=O` (stereo not given), the Potency entry was “inactive”.
`CC(C)[C@@H](OCc1ccccc1)[C@H](C)CON=C1[C@H]2CCn3c(=O)n(-c4ccccc4)c(=O)n3[C@@H]2[C@H](O)[C@@H]2O[C@H]12`: the Potency result is “inactive”.
On to `O=c1oc2ccccc2c2c1[C@H]1O[C@](c3ccsc3)(Cc3ccccc31)O2`, for which the Potency entry is “inactive”.
Regarding `COc1ccc([C@]23Cc4cc(OC)c(OC)cc4[C@H](O2)c2c(cc(C)oc2=O)O3)cc1`, the Potency result was “inactive”.
As to `CC#C[C@H](C)[C@@H](OCOC)[C@H](C[C@H](C)Cc1cc(Br)cc(OCc2ccccc2)c1OC)OC`, the Potency is 1690 nM (active).

The nature of a further test: qHTS for Inhibitors of Plasmodium falciparum (CP250) proliferation (AID 504320). To be noted: P. falciparum CP250 in erythrocytes, SYBR Green DNA, 72 h; series mostly up to 6.7 µM. The method, boiled down: as §1
On to `C[C@@H]1C=CCC(=O)N2[C@H](CC(=O)N[C@@H]1c1ccccc1)C[C@@H](C)[C@@H]2c1ccccc1`, for which the Potency result is “inactive”.
On to `COC(=O)CC1=CO[C@@H](O)[C@@H]2C(CO)=CC[C@@H]12`, for which the Potency result is “inactive”.
Turning to `COC(=O)CC=C1c2ccccc2[C@@H](OC)[C@@H]1C`, the Potency result was “inactive”.
Take `COC(=O)N[C@H](C(C(=O)OC)=C(C)NCc1ccccc1)c1ccco1`: the Potency entry is “inactive”.
`CC(=O)C1=C(C)N(Cc2ccccc2)C(=O)NC1CCc1ccccc1` (stereo not given): the Potency result was “inactive”.
As for `COC(=O)C1=C(C)N(CC2CC2)C(=O)NC1c1ccc(Br)cc1` (stereo not given), the Potency entry was “inactive”.
With `COc1ccc2c(c1)CO[C@H]([C@H](O)CO)[C@H]2C=CC#Cc1ccc(C(C)(C)C)cc1`, the Potency result is “inactive”.
On to `COC(=O)CCCC1=CC2=C(c3ccccc3)C(=O)C(C)(OC(=O)C3CCCC3)C(=O)C2=CN1c1ccc(OC)cc1` (stereo not given), for which the Potency result is “inactive”.
On to `COc1ccc([C@]23Cc4ccccc4[C@H](O2)c2c(cc(-c4ccccc4)oc2=O)O3)cc1`, for which the Potency entry is “inactive”.
Consider `COC1=C[C@H](C(=O)N[C@H]2CCCC[C@H]2NC(C)=O)[C@H](C)[C@@H](c2ccccc2)CC1=O`, for which the Potency result was “inactive”.
Turning to `C[C@@H](ON=C1[C@H]2CCn3c(=O)n(-c4ccccc4)c(=O)n3[C@@H]2[C@H](O)[C@@H]2O[C@H]12)c1cn([C@@H]2COC[C@@H]2O)nn1`, the Potency entry was “inactive”.
With `CCCCc1nc2c(c3c1C[C@H](C)OC3)CN(S(=O)(=O)c1ccccc1C(=O)OC)CC2`, the Potency result is “inactive”.
Consider `COc1cccc([C@H]2Oc3ccc(OC)cc3C(=NO[C@H](C)CN3CCCc4nc(C)c(C)cc43)[C@H]2O)c1`, for which the Potency entry is “inactive”.
As for `CC(CCC(=O)OC[C@H]1O[C@H](C#Cc2ccccc2)C=C[C@H]1Oc1ccc(C)cc1)=NO[C@H](C)c1cn([C@@H]2COC[C@@H]2O)nn1`, the Potency entry is “inactive”.
Same read-out and setting: as for `CC(C)=CCN1C(=O)[C@@]2(CC(C)=C[C@@H](COCc3ccccc3)O2)c2ccccc21`, the entry is “inactive”; as for `COc1cccc(-c2coc3ccc(Br)cc3c2=O)c1`, “inactive”; as for `COC(=O)C(C(=O)OC)[C@@H]1O[C@@]23COC=C[C@]2(C)[C@@H]3c2ccccc21`, “inactive”.
In the case of `O=C1C2=C(C(=O)c3ccccc31)[C@H]1O[C@](c3ccsc3)(Cc3c1ccc1ccccc31)O2`, the Potency entry was “inactive”.
In the case of `O=C1CCCC2=C1[C@H]1O[C@](c3ccsc3)(Cc3c1ccc1ccccc31)O2`, the Potency result is “inactive”.
In the case of `C[C@H]1CC[C@H]2C(=O)N[C@H](Cc3ccccc3)C(=O)N2[C@H]1c1ccccc1`, the Potency result is “inactive”.
As to `N#Cc1ccc2c(c1)C[C@]1(CCCCN3C(=O)c4ccccc4C3=O)Oc3cc(-c4ccccc4)oc(=O)c3[C@H]2O1`, the Potency entry was “inactive”.
On to `COC(=O)N1C(c2ccccc2)=Cc2ccccc2C1C1(C(=O)OC)CCCC1=O` (stereo not given), for which the Potency result was “inactive”.
For the molecule `CCCNC(=O)OC[C@H]1O[C@H](CCON=C(C)CCC(=O)OC[C@H]2O[C@H](C#Cc3ccccc3)C=C[C@H]2Oc2ccc(C)cc2)C=C[C@H]1Oc1ccc(OC)cc1`, the Potency entry was “inactive”.
Regarding `COC(=O)c1ccc(CN2C(=O)[C@]3(OCCC=C[C@@H]3C)c3cc(OC)ccc32)cc1`, the Potency result was “inactive”.
Regarding `Cc1cc2c(nc1C)CCCCN2C[C@H](C)ON=C[C@@H](C)[C@H](OCc1ccccc1)C(C)C`, the Potency result was “inactive”.
As to `O=c1oc2ccccc2c2c1[C@H]1O[C@](c3ccsc3)(Cc3ccccc31)O2`, the Potency entry is “inactive”.
As for `COc1ccc([C@]23Cc4cc(OC)c(OC)cc4[C@H](O2)c2c(cc(C)oc2=O)O3)cc1`, the Potency entry was “inactive”.
Same read-out and setting: as for `CC1(OC(=O)C2CCCC2)C(=O)C=C2C=C(c3ccsc3)N(Cc3ccccc3)C=C2C1=O` (stereo not given), the entry is “inactive”.

For the origin of these results see PubChem BioAssay (NCATS).
